Pf growth 48h = Primary qHTS for delayed death inhibitors of the malarial parasite plastid, 48 hour incubation; AID 504832, 2011; P. falciparum luciferase growth in erythrocytes, 48 h; 5.9% of 310,000 active; Potency, µM (doses to about 28.7 µM), most hits filed as inhibitors
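Luminescence readout; reporter = integrated firefly luciferase in P. falciparum. RBC culture at 2% hematocrit, 0.1% parasitemia final, 37 C/5% CO2; decreased signal taken as growth inhibition.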
Pf growth 96h = Primary qHTS for delayed death inhibitors of the malarial parasite plastid, 96 hour incubation; 6.9% of 320,000 active; P. falciparum luciferase reporter growth, 96 h; Potency, µM (top dose mostly 28.7 µM), actives largely listed as inhibitors
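Compounds incubated with erythrocytes infected by luciferase-expressing P. falciparum (2% hematocrit, 0.05% parasitemia final) for 96 hours, 37 C in 5% CO2. Growth inhibition scored as decreased luciferase luminescence.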
Shiga toxin inh = A qHTS for Small Molecule Inhibitors of Shiga Toxin. Vero cells, Shiga toxin protein synthesis inhibition reporter. AID 2315, 2010. 9.2% of 290,000 active. inhibition, % at 38.7 µM; in the data active = inhibition mostly above about 28%, no sharp cut-off; inactive = mostly below about 43%
Cycloheximide cs = Cycloheximide Counterscreen for Small Molecule Inhibitors of Shiga Toxin | cell reporter, cycloheximide protein synthesis inhibition counterscreen | max response, % | 12% of 300,000 active; in the data active = max response mostly above about 13%, no sharp cut-off; inactive = mostly below about 14%; also: read at 38.3 µM for the half of the compounds with a filed dose
HCMV inh = qHTS Assay for inhibitors of the human cytomegalovirus (HCMV) | 4.5% of 410,000 active | HFF cells, HCMV-luciferase reporter, 72 h; active compounds read low | AID 1259415, 2018 | activity change, negative = inhibition, % at 57.5 µM; in the data active = activity change below about -60%; inconclusive = no clear call, values can overlap the other calls; inactive = above about -39%
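Inhibition of viral replication was scored as loss of reporter luminescence in HFFs infected with HCMV-luciferase (MOI 1 PFU/cell) for 72 h; compounds tested at 2 doses, normalized to buffer and Salinomycin controls.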
Numbers stand for hits. The list is not random: actives were taken first. Their share in the collection is about 20%. Unless noted, calls follow the shape of the dose curve; as a rule, active = well fitted inhibition curve with a large enough effect; inconclusive = small, poorly fitted or top-dose-only effect, or another doubt; inactive = no such curve, though single readings can be large or run the other way.

Cc1ccc(CNC(=O)C(C)n2c(=O)cc(-c3ccccc3)c3c(C)nn(C)c32)cc1 (configuration not stated) was read as HCMV inh inactive.
Screening COc1ccc(/C=C/C(=O)Nc2ccc(S(=O)(=O)N3CCOCC3)cc2)c(OC)c1 returned Pf growth 48h 9.28µM, Pf growth 96h 9.28µM and HCMV inh inconclusive.
CC(=O)c1cn(C)c(=O)[nH]c1=O was read as Pf growth 48h inactive, Pf growth 96h inactive, Shiga toxin inh inactive, Cycloheximide cs inactive and HCMV inh inactive.
For CC(C)(C)NC(=O)C(c1cccs1)N(Cc1cccs1)C(=O)c1ccc(CN2CCOCC2)o1 (configuration not stated) the results were Pf growth 48h inactive, Pf growth 96h inactive, Shiga toxin inh inactive, Cycloheximide cs inactive and HCMV inh inconclusive.
Screening C=CC(=O)NCc1ccc(-c2csnn2)cc1 returned Pf growth 48h inactive, Pf growth 96h inactive, Shiga toxin inh inactive, Cycloheximide cs inactive and HCMV inh inactive.
For O=C(NCCC(=O)N(CCc1ccccc1)Cc1ccccc1)c1ccc(Br)cc1 the results were Pf growth 48h inconclusive, Pf growth 96h 13µM and HCMV inh inactive.
For CCOC(=O)c1c(NC(=O)C(NCCN(C)C)c2ccccc2)sc2c1CCCC2 (configuration not stated) the results were Pf growth 48h 9.3µM, Pf growth 96h inconclusive, Shiga toxin inh inactive, Cycloheximide cs inactive and HCMV inh inactive.
CCCCn1c(O)c(/C=C/C=C/C=Nc2ccccc2)sc1=S was read as Pf growth 48h inconclusive, Pf growth 96h inconclusive, Shiga toxin inh inactive, Cycloheximide cs inactive and HCMV inh inactive.
`COc1ccc(NC2=Nc3ccccc3N3C2=Nc2c(c(C)nn2-c2ccc(C)cc2)C3c2cccnc2)cc1` (configuration not stated) gave Pf growth 96h 2.1µM, Shiga toxin inh inactive, Cycloheximide cs inactive and HCMV inh inactive.
For COc1ccc(NC(=O)CCCC(=O)c2ccccc2)cc1OC the results were Pf growth 48h inactive, Pf growth 96h inactive, Shiga toxin inh inactive, Cycloheximide cs inactive and HCMV inh inactive.
For CNc1cc(-c2ccc(O)cc2C)ncn1 the results were HCMV inh inactive.
`CCCCNc1c(-c2ccc(OC)c(SC3CCCCC3)c2)nc2cnccn12` gave Pf growth 48h 10µM and Pf growth 96h 9.3µM.
O=C(Nc1cccc(NC(=O)c2ccc([N+](=O)[O-])o2)c1)c1ccco1 was read as Pf growth 48h 9.28µM, Pf growth 96h inactive, Shiga toxin inh inactive, Cycloheximide cs inactive and HCMV inh inconclusive.
`COc1ccc(-c2noc(-c3ccoc3C)n2)cc1OC` gave Pf growth 48h inactive, Pf growth 96h inactive, Shiga toxin inh inactive, Cycloheximide cs inactive and HCMV inh inactive.
O=C(NCc1ccc2c(c1)OCO2)c1ccccc1Cl was read as HCMV inh inactive.
COCCNC(=O)CN1C(=O)c2cccnc2Oc2ccc(Cl)cc21 was read as HCMV inh active.
`Cc1cc(CN2CCN(CC(=O)Nc3cc(C(F)(F)F)ccc3-n3cncn3)CC2)no1` gave Pf growth 48h 10µM, Pf growth 96h 4.1µM and HCMV inh inactive.
Cc1ccc(-c2nnc(Nc3ccc(Cl)c(Cl)c3)c3ccccc23)cc1S(=O)(=O)NCCO was read as HCMV inh -91.
COc1ccc2c(c1)C(=O)N1[C@H]3c4cc(OC)ccc4OC[C@@H]3[C@H](c3ccccc3)[C@]1(C)C(=O)N2 was read as Pf growth 48h 13µM, Pf growth 96h inconclusive and HCMV inh inactive.
`N#CCC(=N)N1CCN(c2cccc(Cl)c2)CC1` gave Pf growth 48h inconclusive, Pf growth 96h inconclusive, Shiga toxin inh inactive, Cycloheximide cs inactive and HCMV inh inactive.
Cc1c(C(=O)NCc2cccnc2)sc2nc(-c3ccccc3)cn12 was read as Pf growth 48h inconclusive, Pf growth 96h inconclusive, Shiga toxin inh 31, Cycloheximide cs 24 and HCMV inh inactive.
For O=C(CSCC(=O)N1CCCCC1)Nc1nc(-c2ccc(Cl)s2)cs1 the results were Pf growth 96h inactive, Shiga toxin inh inactive, Cycloheximide cs 16 and HCMV inh inactive.
`Fc1cc(F)nc(NCc2ccccc2)n1` gave Pf growth 48h inactive, Pf growth 96h inactive, Shiga toxin inh inactive, Cycloheximide cs inactive and HCMV inh inactive.
COc1cc(NC(=O)n2ncc3cc(Cl)ccc32)cc(OC)c1 was read as Pf growth 48h inactive, Pf growth 96h inconclusive, Shiga toxin inh 60, Cycloheximide cs 43 and HCMV inh inactive.
Screening CCOc1ccc(-c2nc(-c3cccnc3)no2)cc1OCC returned Pf growth 48h inconclusive, Shiga toxin inh inactive, Cycloheximide cs 12 and HCMV inh inactive.
Screening Cc1ccc(C(=O)NCc2ccc3c(c2)OCO3)cc1 returned Pf growth 48h inactive, Pf growth 96h inconclusive, Shiga toxin inh inactive, Cycloheximide cs 12.6 and HCMV inh inactive.
COc1ccc(N(CC(=O)N2CCN(c3ccccc3)CC2)S(=O)(=O)c2ccc(C)cc2)cc1 was read as Pf growth 48h inactive, Pf growth 96h inconclusive, Shiga toxin inh inactive, Cycloheximide cs inactive and HCMV inh inactive.
O=C(C1CCC1)N1CCN(S(=O)(=O)c2ccccc2)CC1 was read as Pf growth 48h inactive, Pf growth 96h inactive and HCMV inh inactive.
For O=C1OC(Nc2ccc3c(c2)OCO3)c2ccccc21 (configuration not stated) the results were Pf growth 48h inconclusive, Pf growth 96h inactive, Shiga toxin inh inactive, Cycloheximide cs inactive and HCMV inh -97.
Screening CCOC(=O)c1c(CSc2ccccc2)n(C)c2cc(Br)c(OCC(O)CNC(CO)(CO)CO)cc12 (configuration not stated) returned Pf growth 48h 12µM, Pf growth 96h 13µM, Shiga toxin inh inactive, Cycloheximide cs inactive and HCMV inh -63.
CCOC(=O)C1c2cccc(O)c2CCN1C(C)=O (configuration not stated) was read as HCMV inh inactive.
Screening Cc1ccc(/C(O)=C2/C(=O)C(=O)N(c3ccccn3)C2c2ccc(F)cc2)cc1 (configuration not stated) returned Pf growth 48h inactive, Pf growth 96h inactive, Shiga toxin inh inactive, Cycloheximide cs 19 and HCMV inh inactive.
`Oc1cc(NCCN2CCOCC2)cc2cccnc12` gave Pf growth 48h 4.7µM, Pf growth 96h inconclusive and HCMV inh -87.
`CCOC(=O)C(=CNc1cc(C)ccn1)C(=O)OCC` gave Pf growth 48h inactive, Pf growth 96h inactive, Shiga toxin inh inactive, Cycloheximide cs inactive and HCMV inh inactive.
`COc1ccc(CCN2C(=O)c3ccccc3C2c2nnnn2Cc2ccccc2)cc1OC` (configuration not stated) gave HCMV inh inactive.
`COc1ccc(OC)c(C2=NOC(C(=O)Nc3cccnc3)C2)c1` (configuration not stated) gave Pf growth 48h inactive, Pf growth 96h 11.7µM, Shiga toxin inh inactive, Cycloheximide cs inactive and HCMV inh inactive.
